Results as given in PubChem BioAssay AID1259324 (C. David Weaver Laboratory, Vanderbilt University, 2017).
Out of some 34,000 compounds screened, fewer than 10 were called active.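 Rule for the calls: active = primary screen hit, no activity in plain HEK293 cells, and in GIRK2-only cells above 5% efficacy rising with concentration; inactive = the rest, including fluorescent compounds.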 Not all results are given here.

What follows are compounds tested against G protein-activated inward rectifier potassium channel 2 (Homo sapiens) (UniProt P48051) (assay: activators of NPY4-receptor-primed GIRK2 channels, summary, cell-based, HEK293, thallium flux (AID 1259324)). Details: HEK293 GIRK2/NPY4 cells, thallium flux fluorescence.
G protein-activated inward rectifier potassium channel 2 (Homo sapiens), sequence (P48051 whole entry, looked up): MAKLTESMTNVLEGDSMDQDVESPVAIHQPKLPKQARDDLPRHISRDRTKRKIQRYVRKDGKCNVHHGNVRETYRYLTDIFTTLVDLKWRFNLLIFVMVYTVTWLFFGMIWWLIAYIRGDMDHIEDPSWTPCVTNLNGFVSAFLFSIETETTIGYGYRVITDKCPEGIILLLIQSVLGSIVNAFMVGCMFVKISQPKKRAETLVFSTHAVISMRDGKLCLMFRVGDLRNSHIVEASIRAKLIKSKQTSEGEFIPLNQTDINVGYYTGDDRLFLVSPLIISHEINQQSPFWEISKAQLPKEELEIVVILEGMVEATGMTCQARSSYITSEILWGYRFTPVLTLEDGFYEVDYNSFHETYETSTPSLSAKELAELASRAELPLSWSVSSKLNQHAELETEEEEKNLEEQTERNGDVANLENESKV

outcome, inactive:
COc1ccc(NC(=O)c2ccc(C(F)(F)F)cc2)cc1N1CCCC1=O, O=C(NC1CC(=O)N(C2CC2)C1)c1ccc(-n2cccc2)cc1 (stereo not given), O=C(c1cccc(Cl)c1)N1CCOC(c2ccc(C(F)(F)F)cc2)C1 (stereo not given), CC1CCN(C(=O)CN2CCN(c3nccn3-c3cccc(Cl)c3)CC2)CC1, COc1cccc(C(=O)NNC(=O)c2ccc(=O)n(Cc3ccccc3)c2)c1OC, O=C(NCCCO)C(=O)Nc1ccc2c(c1)OCCO2, O=C(CSc1nc2ccsc2c(=O)n1CCc1ccccc1)Nc1ccccc1F, COCCNc1oc2c(c1-c1ccc([N+](=O)[O-])cc1)c(=O)oc1ccc(C)cc12, O=C(CN1CCOCC1)Nc1ccccc1-c1nc2ccccc2[nH]c1=O, O=S1(=O)CCC(n2nc(-c3ccco3)cc2NS(=O)(=O)c2cccc(Cl)c2)C1 (stereo not given), CC(C)(C)OC(=O)C1=NN(c2ccc(Cl)cc2)c2ncccc2S1(=O)=O, CCn1nnc2c(NCc3ccccc3OC)ncnc21, Cc1ccc(C(CNC(=O)C(=O)NCc2ccccc2)N2CCOCC2)cc1 (stereo not given), CS(=O)(=O)N1CCN(CCNC(=O)c2ccc([N+](=O)[O-])o2)CC1, O=C(NCc1cccs1)C(=O)NCC1CCN(C(=O)/C=C/c2ccco2)CC1, O=C(NCc1cccs1)C(=O)NCC1CCCO1 (stereo not given), COc1ccc(OC)c(CNC(=O)c2snc(-c3cccc(F)c3)c2N)c1, COc1ccc(CCNC(=O)COc2ccccc2Br)cc1OC, COc1cc(C)c(C)cc1S(=O)(=O)N1CCN(c2ccc(-c3cccnc3)nn2)CC1, COc1ccc(S(=O)(=O)CCCC(=O)Nc2nc(-c3ccc([N+](=O)[O-])cc3)cs2)cc1, Cc1nc(NCCNC(=O)Nc2ccccc2)cc(-n2cccn2)n1, CCN1CCc2nc(-c3ccccc3)n(CC(=O)Nc3cc(OC)cc(OC)c3)c(=O)c2C1, O=C(NCCC1=CCCCC1)C(=O)Nc1cccc(N2CCCCC2=O)c1, O=C(CN1CC(c2nc(-c3ccsc3)no2)C1)NCCc1ccccc1, Cc1nn(-c2nc(C)c(C)c(=O)[nH]2)c(C)c1CCC(=O)Nc1ccc(C(F)(F)F)cc1, O=C(Cc1ccc(NS(=O)(=O)C2CC2)cc1)NCC(F)(F)F, O=C(Cc1csc(-n2cccc2)n1)Nc1nc2ccccc2s1, Cc1cccc(NC(=O)N2CCN(c3ccc4nnc(C5CC5)n4n3)CC2)c1C, CCOc1ccc2nc(NC(=O)Cn3cnc(C(C)C)cc3=O)sc2c1, Cc1ccc(-n2ccnc2N2CCN(C(=O)c3ccccc3)CC2)cc1, CS(=O)(=O)N1CCC(C(=O)Nc2nc3ccc(F)cc3s2)CC1, Cc1nc(-c2cccc(NC(=O)Cc3c(C)[nH]c(=O)[nH]c3=O)c2)cs1, COc1cc(COCC2CCN(C(=O)/C=C/c3ccccc3Cl)CC2)cc(OC)c1, O=C(c1ccc([N+](=O)[O-])o1)N1CCN(Cc2nnnn2-c2ccc(F)c(F)c2)CC1, CC(C)(C)CN(C(=O)c1ccco1)c1ccncc1, COc1ccccc1CNC(=O)C1CN(C(C)=O)C1, Cc1ccccc1C(=O)NCCNC(=O)c1ccc(NC(=O)C(C)C)cc1, O=C(Nc1cccs1)N1CCN(c2ccc(-c3ccco3)nn2)CC1, CC(C)CCn1nc2ccc(S(=O)(=O)N3CCOCC3)cn2c1=O, Cn1nnc2c(N3CCN(C(=O)NCCOc4ccccc4)CC3)ncnc21, COc1ccc(NC(=O)C(=O)NCCC(c2ccccc2)c2ccccc2)c(OC)c1, Cc1ccc(Nc2ccc(NC(=O)/C=C/c3ccccc3)cc2)nn1, CCOc1cccc2sc(N(CCN3CCOCC3)C(=O)c3ccco3)nc12, COc1ccc(C=O)cc1Cn1c(=O)n(CCCCC(=O)NCC(C)C)c(=O)c2ccccc21, COc1cc(OC)cc(-n2c(-c3ccco3)nc3nc4ccccc4nc32)c1, Cc1ccc2nc(C3CC(=O)N(c4ccccc4)C3)[nH]c2c1 (stereo not given), COc1ccc(CCNC(=O)Cn2nc(-c3ccc(Cl)cc3)ccc2=O)cc1, O=C(NN1CCOCC1)c1ccc(N2CCC(Cc3ccccc3)CC2)nn1, CS(=O)(=O)N1CCCCC1C(=O)Nc1nc(-c2ccccn2)cs1 (stereo not given), O=C(NCCCN1CCOC(c2ccccc2)C1)c1cc2ccccc2oc1=O (stereo not given), COc1ccc(NC(=O)NCC(C)(O)C2CC2)cc1OC (stereo not given), CSc1cccc(NC(=O)NCCNc2cc(-n3cccn3)ncn2)c1, CSc1ccccc1CN1CCC(CNC(=O)c2ccc(S(=O)(=O)N(C)C)cc2)CC1, COc1ccc(N2C(=O)CN(CCC3=CCCCC3)C3CS(=O)(=O)CC32)cc1Cl (stereo not given), COc1cc(NC(=O)CSC2=NC3(CCCC3)N=C2c2ccccc2)cc(OC)c1, Cc1ccc(N2CC(C(=O)NCC3CCN(S(=O)(=O)C4CC4)CC3)CC2=O)cc1C (stereo not given), Cc1cc(-c2nnc(NC(=O)C(c3ccccc3)c3ccccc3)o2)nn1C, CCOC(=O)CNC(=O)C1COCC(=O)N1Cc1ccccc1 (stereo not given), COc1ccc(CCNC(=O)CCc2sc(C)nc2-c2cccs2)cc1, O=S(=O)(N1CCCCCC1)N1CCN(c2ccccc2F)CC1, CCOC(=O)c1cn[nH]c1S(=O)(=O)NCc1ccccn1, CSc1cccc(-n2nnc(C(=O)OCc3nc(-c4ccccc4)oc3C)c2C)c1, CN(C)C(CNC(=O)C(C)(C)C)c1ccccc1Cl (stereo not given), CC(C)CCn1nc2ccc(S(=O)(=O)N3CCCCC3)cn2c1=O, COc1ccc(NC(=O)Cn2cc(-c3ccccc3)c(N(C)C)n2)cc1OC, Cc1cc(NC(=O)C(=O)c2c(C)[nH]c3ccccc23)n(-c2nc(-c3cccs3)cs2)n1, COc1ccc(NC(=O)c2ccccc2SC)cc1N1CCCCC1=O, Cc1cc(-c2nnc(NC(=O)c3ccc(S(=O)(=O)N4CCCC4)cc3)o2)n(C)n1, COC(=O)c1ccc(OC)cc1CN1C(=O)N(c2cc(F)ccc2F)S(=O)(=O)c2ccccc21, Cc1ccc(Nc2ccc(NC(=O)c3ccc(Br)o3)cc2)nn1, Cc1csc(NC(=O)CSc2nc(=O)n(N3CCN(C)CC3)c3c2CCC3)n1, Cc1nnc(CNC(=O)C(C)n2nnc3ccccc3c2=O)o1 (stereo not given), O=C(NCCN1CCOCC1)C(=O)NCC(F)(F)F, CC(=O)N1CCN(S(=O)(=O)c2ccc(C(=O)NCc3cccnc3)cc2)CC1, COc1cc(C(=O)Nc2ccc3c(c2)N(C(=O)C2CC2)CCC3)cc(OC)c1OC, CC(Sc1ccnc2c1c(=O)n(C)c(=O)n2C)C(=O)O (stereo not given), Cn1nc(NC(=O)C(C)(C)Oc2ccc(Cl)cc2)c2c1NC(=O)CC2c1ccco1 (stereo not given), CS(=O)(=O)c1ccc(NC(=O)c2ccc(Cl)c(S(=O)(=O)N3CCOCC3)c2)cc1, CCOC(=O)Nc1nc(CC(=O)Nc2ccc(OC)cc2)cs1, O=C(NCc1ccc(Cl)cc1)C(=O)NCC1CCN(C(=O)c2cccnc2)CC1, Cc1cc(S(=O)(=O)NCC(O)c2ccc(C(F)(F)F)cc2)ccc1F (stereo not given), Cc1ccc(Oc2ccc(N(C)C(=O)c3cccc(F)c3)cc2)nn1, CCOc1ccc(-c2cc(=O)n(CCCC(=O)Nc3cc(C)ns3)cn2)cc1, Cc1noc(C)c1S(=O)(=O)N1CCN(Cc2nc(-c3ccco3)cs2)CC1, CC1CCN(c2oc(-c3ccc(S(=O)(=O)N(C)Cc4ccccc4)cc3)nc2C#N)CC1, O=C(NCC1CCN(S(=O)(=O)C2CC2)CC1)c1ccccn1, CCOC(=O)C(CC)Sc1ccnc2c1c(=O)n(C)c(=O)n2C (stereo not given), CN1CCN(C(CNC(=O)C(=O)NCc2ccc(Cl)cc2)c2cccn2C)CC1 (stereo not given), CCN1CCc2nc(-c3ccccc3)n(CC(=O)Nc3cccc(Cl)c3C)c(=O)c2C1, CC(C)C(=O)N1CCCc2ccc(NC(=O)C(=O)NCCCc3ccccc3)cc21, CCOc1ccc(NS(=O)(=O)c2cccc(OC)c2)cc1, COc1cc(S(=O)(=O)N2CCN(CCO)CC2)ccc1Cl, O=C(N1CCC(c2cccs2)CC1)C1(c2ccc(F)cc2)CC1, CS(=O)(=O)N1CCN(Cc2nnnn2-c2ccc(F)cc2)CC1, CCn1c(SCC(=O)N(C)c2ccccc2)nnc1-c1cn(C)nc1OC, O=C(NCCN1CCC(c2cccs2)CC1)C(=O)Nc1ccc2c(c1)OCO2, CCCNC(=O)C(=O)Nc1c2c(nn1C(C)(C)C)CSC2, O=C(Nc1ccc(Cl)cc1)N1CCC2(CC1)NC(=O)N(CCOc1ccccc1)C2=O, O=C(CCn1ccc(=O)[nH]c1=O)N1CCN(c2ccc(-c3ccccn3)nn2)CC1, Cn1cnc2cc(OC(=O)c3ccc(=O)[nH]n3)ccc21, O=C(Cc1ccc2c(c1)OCO2)Nc1nnc(-c2ccc(Br)s2)o1, CC1(C)Cc2cccc(OCCCS(=O)(=O)N3CCCCC3)c2O1, O=C(Cn1cnc(-c2cccs2)cc1=O)NCCOc1ccc(F)cc1, COC(=O)c1ccc(-c2csc(NC(=O)CS(=O)(=O)Cc3ccccc3)n2)cc1, Cc1cccc(C(=O)Nc2cc(-c3ccco3)nn2-c2nc(C)cc(=O)[nH]2)c1
